Data on 5 compounds can be found in PubChem BioAssay (EPA / NIEHS).

The structures appear in SMILES notation. Activity calls are given as the source filed them. How the source made its calls: active means hit-call score of the fitted dose curve at least 0.9, where 1 is the maximum; inactive means score below 0.9.

The nature of assay [1]: ATG_GLI_CIS: Attagene CIS-FACTORIAL HepG2 Assay for human Zinc Finger Protein GLI1 (AID 2282945). The conditions noted are these: HepG2, Attagene cis-factorial reporter mRNA, GLI element; actives raise or lower the signal. The method, boiled down:
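Transiently transfected HepG2 cells report endogenous transcription factor activity via cis-element-driven reporter units. After 24 h compound exposure, reporter mRNA was measured by RT-PCR with capillary electrophoresis; bidirectional fitting against DMSO baseline.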

The nature of assay [2]: ATG_ISRE_CIS: Attagene CIS-FACTORIAL HepG2 Assay for human Interferon Regulatory Factor 1 (IRF1) binding to an Interferon-Stimulated Response Element (ISRE) (AID 2282948). The conditions noted are these: HepG2 ISRE cis-reporter (Attagene), mRNA transcription readout; actives raise or lower the signal. The method, boiled down:
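Read-out: fluorescent RT-PCR products resolved by capillary electrophoresis, reporting endogenous transcription factor activity via ISRE-driven reporter mRNA in transfected HepG2 cells dosed for 24 h; gain or loss fitted relative to DMSO.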

Assay [3] can be described thus: ATG_M_32_CIS: Attagene CIS-FACTORIAL HepG2 Assay for M32 Transcription Factor (Internal Marker) (AID 2282949).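 Further: background control marker of the multiplexed CIS panel rather than a real target.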 The settings on record: HepG2 Attagene cis-factorial M32 reporter, mRNA; actives raise or lower the signal. The method, boiled down:
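HepG2 transfectants (cis-regulated reporter transcription units) dosed 24 h. Reporter mRNA by RT-PCR plus CE, analysed as gain or loss relative to DMSO.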

Assay [4] addresses Hypoxia-inducible factor 1-alpha (Homo sapiens) (UniProt Q16665). Nature of the assay: ATG_HIF1a_CIS: Attagene CIS-FACTORIAL HepG2 Assay for human Hypoxia Inducible Factor 1 (HIF1A) (AID 2282951). The settings on record: HepG2 Attagene cis-factorial HIF1a reporter transcription; actives raise or lower the signal. The method, boiled down: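 HepG2, transient cis-reporter library, 24 h dosing. RNA → RT (oligo dT) → PCR → 6-FAM primer extension → HpaI → CE. Bidirectional curve fit vs DMSO.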

Assay [5] has as its target Hepatocyte nuclear factor 6 (Homo sapiens) (UniProt Q9UBC0). Nature of the assay: ATG_HNF6_CIS: Attagene CIS-FACTORIAL HepG2 Assay for human Hepatocyte Nuclear Factor 6 (HNF6) (AID 2282952). The settings on record: HepG2 Attagene cis-factorial HNF6 reporter transcription; actives raise or lower the signal. The method, boiled down:
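First, HepG2 cells were transfected with the multiplexed cis reporter library and dosed with chemical for 24 h. Next, RNA was reverse-transcribed, PCR-amplified and fluorescently labelled. Finally, HpaI-digested fragments were read by capillary electrophoresis.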

Assay [6] in a line: ATG_MRE_CIS: Attagene CIS-FACTORIAL HepG2 Assay for human Metal Responsive Element (MRE) (AID 2282954). The conditions noted are these: HepG2 MRE cis-reporter transcription, Attagene multiplex; actives raise or lower the signal. In a few lines: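 Measured here is mRNA induction from an MRE cis-element reporter in HepG2 after 24 h, quantified by fluorescence of labelled RT-PCR products on capillary electrophoresis; gain- and loss-of-signal fits use DMSO as baseline.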

Assay [7] can be described thus: ATG_PBREM_CIS: Attagene CIS-FACTORIAL HepG2 Assay for human Phenobarbital-responsive Enhancer Module (PBREM) (AID 2282955). The conditions noted are these: HepG2 PBREM cis-reporter, Attagene multiplexed transcription; actives raise or lower the signal. In a few lines:
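HepG2, transient MRTU transfection, 24 h dosing; RNA → oligo(dT) RT → PCR → 6-FAM extension → HpaI → CE. Bidirectional fit vs DMSO.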

Assay [8] addresses Paired box protein Pax-6 (Homo sapiens) (UniProt P26367). Nature of the assay: ATG_Pax6_CIS: Attagene CIS-FACTORIAL HepG2 Assay for human Paired Box 6 (PAX6) (AID 2282956). The settings on record: HepG2 CIS-FACTORIAL PAX6 reporter transcription, RNA readout; actives raise or lower the signal. In a few lines: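 Readout: reporter transcript fluorescence after RT-PCR and capillary electrophoresis. Cells: HepG2, transiently transfected with cis-regulated MRTUs. Exposure 24 h. Gain or loss of signal fitted bidirectionally relative to DMSO.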

Assay [9] can be described thus: ATG_Sox_CIS: Attagene CIS-FACTORIAL HepG2 Assay for human SRY-box transcription factor (SOX) (AID 2282960). The settings on record: HepG2 Attagene cis-factorial SOX reporter, mRNA; actives raise or lower the signal. The method, boiled down: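 Cells were transfected with reporter constructs under cis-regulatory promoters, then exposed to chemicals for 24 h. Reporter transcripts were quantified by fluorescence after RT-PCR and capillary electrophoresis; activity was fitted in both directions against DMSO.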

For assay [10], the target named is Transcription factor Sp1 (Homo sapiens) (UniProt P08047). Nature of the assay: ATG_Sp1_CIS: Attagene CIS-FACTORIAL HepG2 Assay for human Specificity Protein 1 (Sp1) (AID 2282961). The conditions noted are these: HepG2 Sp1 cis-reporter transcription, actives raise or lower the signal. The method, boiled down:
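Measures mRNA induction of an Sp1-linked reporter in HepG2 cells 24 h post-dosing. Multiplexed reporters read by RT-PCR and capillary electrophoresis; DMSO serves as negative control and baseline.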

Assay [11] can be described thus: ATG_SREBP_CIS: Attagene CIS-FACTORIAL HepG2 Assay for human Sterol Regulatory Element Binding (SREBP) (AID 2282962). The conditions noted are these: HepG2 Attagene cis-factorial SREBP reporter, mRNA; actives raise or lower the signal. The method, boiled down:
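Readout: fluorescent reporter-transcript peaks resolved by capillary electrophoresis after RT-PCR. Cells were human HepG2 carrying transfected cis-promoter reporter constructs, dosed for 24 h. Gain or loss of signal was fitted against DMSO controls.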

Assay [12] has as its target Signal transducer and activator of transcription 3 (Homo sapiens) (UniProt P40763). Description: ATG_STAT3_CIS: Attagene CIS-FACTORIAL HepG2 Assay for human Signal Transducer and Activator of Transcription 3 (STAT3) (AID 2282963). The settings on record: HepG2, Attagene cis-factorial STAT3 reporter transcription; actives raise or lower the signal. In a few lines: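 Fluorescence intensity of 6-FAM-labelled reporter fragments, separated by capillary electrophoresis after RT-PCR, gave the signal. Cells were HepG2 transfected with cis-element reporter units and treated 24 h; fitting was bidirectional relative to DMSO.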

A short description of assay [13]: ATG_TA_CIS: Attagene CIS-FACTORIAL HepG2 Assay for human TA Basal Promoter (AID 2282964). The conditions noted are these: HepG2 Attagene CIS-factorial TA basal promoter reporter; actives raise or lower the signal. In a few lines: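 Background internal-marker endpoint from a 52-component HepG2 cis-reporter panel. Cells treated 24 h; reporter transcripts quantified via RT-PCR and CE fluorescence against DMSO baseline.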

Assay [14] concerns the target Heat shock factor protein 1 (Homo sapiens) (UniProt Q00613). Nature of the assay: ATG_HSE_CIS: Attagene CIS-FACTORIAL HepG2 Assay for human Heat Shock Transcription Factor 1 (HSE) (AID 2282953). The settings on record: HepG2 HSE cis-reporter, Attagene RNA transcription; actives raise or lower the signal. The method, boiled down: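 Liver-derived HepG2 cells carry transiently introduced multiple reporter units governed by cis promoters. Reporter RNA measured 24 h post-dose through reverse transcription, PCR amplification, fluorescent labelling and capillary electrophoresis, normalised to DMSO.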

Assay [15] can be described thus: ATG_PXRE_CIS: Attagene CIS-FACTORIAL HepG2 Assay for human Pregnane X Receptor Element (PXRE) (AID 2282957). The conditions noted are these: HepG2 Attagene CIS-FACTORIAL PXRE reporter, mRNA; actives raise or lower the signal. The method, boiled down: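 After a 24 h chemical incubation, total RNA from transfected HepG2 cells was reverse-transcribed and reporter cDNA amplified, FAM-labeled, HpaI-digested and sized by capillary electrophoresis. DMSO served as baseline for bidirectional curve fitting.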

Assay [16] can be described thus: ATG_RORE_CIS: Attagene CIS-FACTORIAL HepG2 Assay for human RAR-related Orphan Receptor Element (RORE) (AID 2282959). The conditions noted are these: HepG2 Attagene cis-factorial RORE reporter, mRNA; actives raise or lower the signal. The method, boiled down: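 Multiplexed reporter assay measuring mRNA induction from a cis promoter element in transiently transfected HepG2 cells after 24 h treatment. Detection via RT-PCR and capillary electrophoresis fluorescence; DMSO serves as baseline.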

Assay [17] can be described thus: ATG_M_06_CIS: Attagene CIS-FACTORIAL HepG2 Assay for M06 Transcription Factor (Internal Marker) (AID 2282950). The conditions noted are these: HepG2 Attagene CIS-FACTORIAL M06 internal marker reporter; actives raise or lower the signal. The method, boiled down: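 Cells (HepG2, transiently carrying cis-driven reporter units) receive chemical for 24 h before RNA isolation. Reporter cDNA is PCR-amplified, FAM-labelled by primer extension, HpaI-digested and sized on a capillary analyser.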

Assay [18] is described as follows: ATG_PPRE_CIS: Attagene CIS-FACTORIAL HepG2 Assay for human Peroxisome Proliferator-activated Response Element (PPRE) (AID 2282958). The conditions noted are these: HepG2 PPRE cis-element reporter, Attagene transcription factor profiling; actives raise or lower the signal. In a few lines: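 Transcript-level reporter induction in transfected HepG2 cells after 24 h chemical exposure, quantified by fluorescence from RT-PCR products separated by capillary electrophoresis.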

Chain of Transcription factor Sp1 (Homo sapiens) (P08047 whole entry, looked up): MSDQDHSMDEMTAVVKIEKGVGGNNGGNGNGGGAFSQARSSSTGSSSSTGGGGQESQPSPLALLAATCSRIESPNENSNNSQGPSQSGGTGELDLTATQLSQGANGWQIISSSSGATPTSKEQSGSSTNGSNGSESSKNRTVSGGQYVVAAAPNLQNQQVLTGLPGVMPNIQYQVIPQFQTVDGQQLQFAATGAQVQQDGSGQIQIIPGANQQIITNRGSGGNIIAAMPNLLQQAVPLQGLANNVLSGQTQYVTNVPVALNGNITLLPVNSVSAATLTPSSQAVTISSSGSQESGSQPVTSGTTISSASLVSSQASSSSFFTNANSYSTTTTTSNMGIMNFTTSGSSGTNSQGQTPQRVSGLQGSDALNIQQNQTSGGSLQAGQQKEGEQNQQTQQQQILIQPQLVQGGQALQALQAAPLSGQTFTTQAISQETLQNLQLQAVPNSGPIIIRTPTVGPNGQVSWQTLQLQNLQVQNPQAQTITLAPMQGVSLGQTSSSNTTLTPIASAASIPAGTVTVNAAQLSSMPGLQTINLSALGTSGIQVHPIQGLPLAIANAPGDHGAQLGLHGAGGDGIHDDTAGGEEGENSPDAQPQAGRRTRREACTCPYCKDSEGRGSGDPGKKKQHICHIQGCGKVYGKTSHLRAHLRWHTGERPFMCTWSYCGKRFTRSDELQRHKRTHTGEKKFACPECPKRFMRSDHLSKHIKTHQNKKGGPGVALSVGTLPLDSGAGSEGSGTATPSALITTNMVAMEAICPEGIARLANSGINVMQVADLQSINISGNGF
Chain of Heat shock factor protein 1 (Homo sapiens) (Q00613 whole entry, looked up): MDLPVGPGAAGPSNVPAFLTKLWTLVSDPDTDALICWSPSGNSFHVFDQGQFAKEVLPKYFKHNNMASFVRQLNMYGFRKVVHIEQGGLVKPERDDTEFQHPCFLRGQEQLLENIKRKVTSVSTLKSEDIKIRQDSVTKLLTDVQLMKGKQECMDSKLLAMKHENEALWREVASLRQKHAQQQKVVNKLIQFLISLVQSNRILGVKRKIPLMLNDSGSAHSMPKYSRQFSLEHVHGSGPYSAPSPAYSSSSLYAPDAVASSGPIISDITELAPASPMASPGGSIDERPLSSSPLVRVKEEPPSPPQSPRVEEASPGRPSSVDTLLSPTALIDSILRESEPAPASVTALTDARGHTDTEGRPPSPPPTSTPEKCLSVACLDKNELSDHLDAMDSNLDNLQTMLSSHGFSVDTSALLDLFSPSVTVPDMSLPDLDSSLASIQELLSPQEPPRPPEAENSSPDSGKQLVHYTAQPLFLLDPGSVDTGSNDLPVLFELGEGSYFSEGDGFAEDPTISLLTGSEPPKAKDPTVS
Chain of Hypoxia-inducible factor 1-alpha (Homo sapiens) (Q16665 whole entry, looked up): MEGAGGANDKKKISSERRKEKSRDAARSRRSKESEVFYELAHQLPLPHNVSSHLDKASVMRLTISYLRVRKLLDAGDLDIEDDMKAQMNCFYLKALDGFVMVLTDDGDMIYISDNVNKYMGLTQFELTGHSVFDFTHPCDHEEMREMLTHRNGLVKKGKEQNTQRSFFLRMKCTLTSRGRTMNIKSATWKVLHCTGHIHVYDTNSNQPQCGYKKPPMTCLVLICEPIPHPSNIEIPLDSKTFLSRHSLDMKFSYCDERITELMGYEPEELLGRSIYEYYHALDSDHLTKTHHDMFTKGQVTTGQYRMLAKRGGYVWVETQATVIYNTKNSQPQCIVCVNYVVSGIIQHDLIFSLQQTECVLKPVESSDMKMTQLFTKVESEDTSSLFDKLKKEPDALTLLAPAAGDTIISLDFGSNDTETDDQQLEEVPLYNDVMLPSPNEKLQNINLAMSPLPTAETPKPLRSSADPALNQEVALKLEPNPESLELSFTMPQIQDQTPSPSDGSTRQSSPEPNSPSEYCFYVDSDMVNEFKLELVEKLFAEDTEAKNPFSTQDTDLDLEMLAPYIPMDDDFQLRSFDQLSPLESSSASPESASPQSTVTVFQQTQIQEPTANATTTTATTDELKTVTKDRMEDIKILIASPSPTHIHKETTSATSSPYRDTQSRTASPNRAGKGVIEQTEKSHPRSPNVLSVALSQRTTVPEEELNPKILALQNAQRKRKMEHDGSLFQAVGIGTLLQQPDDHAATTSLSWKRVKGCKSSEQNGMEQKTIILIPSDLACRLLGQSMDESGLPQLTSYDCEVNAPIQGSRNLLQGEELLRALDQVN
Chain of Hepatocyte nuclear factor 6 (Homo sapiens) (Q9UBC0 whole entry, looked up, the tested form may be a part): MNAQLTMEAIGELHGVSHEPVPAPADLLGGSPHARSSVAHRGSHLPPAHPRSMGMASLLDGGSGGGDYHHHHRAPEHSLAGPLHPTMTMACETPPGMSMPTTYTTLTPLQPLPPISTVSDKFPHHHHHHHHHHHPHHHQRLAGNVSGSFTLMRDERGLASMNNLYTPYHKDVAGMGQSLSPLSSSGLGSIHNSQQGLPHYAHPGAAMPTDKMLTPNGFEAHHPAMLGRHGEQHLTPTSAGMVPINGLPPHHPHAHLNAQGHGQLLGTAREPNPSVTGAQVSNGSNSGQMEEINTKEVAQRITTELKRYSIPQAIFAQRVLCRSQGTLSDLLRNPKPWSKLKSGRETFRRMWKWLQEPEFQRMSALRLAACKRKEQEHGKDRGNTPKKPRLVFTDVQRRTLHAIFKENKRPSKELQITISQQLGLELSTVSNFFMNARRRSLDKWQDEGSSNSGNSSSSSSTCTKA
Chain of Signal transducer and activator of transcription 3 (Homo sapiens) (P40763 whole entry, looked up, the tested form may be a part): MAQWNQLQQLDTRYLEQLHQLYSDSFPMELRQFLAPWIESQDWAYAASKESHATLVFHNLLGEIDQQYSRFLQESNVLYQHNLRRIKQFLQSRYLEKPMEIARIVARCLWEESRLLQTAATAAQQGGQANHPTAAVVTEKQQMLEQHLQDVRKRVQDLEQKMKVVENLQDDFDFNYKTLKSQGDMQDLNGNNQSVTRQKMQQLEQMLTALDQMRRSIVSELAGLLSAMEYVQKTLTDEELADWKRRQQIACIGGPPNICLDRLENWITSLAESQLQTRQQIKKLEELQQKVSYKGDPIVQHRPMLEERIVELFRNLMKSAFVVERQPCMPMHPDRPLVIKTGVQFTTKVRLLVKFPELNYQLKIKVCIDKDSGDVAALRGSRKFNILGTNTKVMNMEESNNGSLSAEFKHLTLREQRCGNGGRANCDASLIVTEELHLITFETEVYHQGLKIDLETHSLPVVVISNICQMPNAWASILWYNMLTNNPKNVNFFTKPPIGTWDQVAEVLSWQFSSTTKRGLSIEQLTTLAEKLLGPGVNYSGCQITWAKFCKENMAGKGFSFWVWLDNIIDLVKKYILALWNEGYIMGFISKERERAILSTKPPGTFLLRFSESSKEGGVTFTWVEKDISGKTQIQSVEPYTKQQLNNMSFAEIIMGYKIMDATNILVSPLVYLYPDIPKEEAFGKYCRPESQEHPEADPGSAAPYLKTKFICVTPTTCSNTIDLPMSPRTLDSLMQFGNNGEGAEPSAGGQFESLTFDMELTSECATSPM
Chain of Paired box protein Pax-6 (Homo sapiens) (P26367 whole entry, looked up): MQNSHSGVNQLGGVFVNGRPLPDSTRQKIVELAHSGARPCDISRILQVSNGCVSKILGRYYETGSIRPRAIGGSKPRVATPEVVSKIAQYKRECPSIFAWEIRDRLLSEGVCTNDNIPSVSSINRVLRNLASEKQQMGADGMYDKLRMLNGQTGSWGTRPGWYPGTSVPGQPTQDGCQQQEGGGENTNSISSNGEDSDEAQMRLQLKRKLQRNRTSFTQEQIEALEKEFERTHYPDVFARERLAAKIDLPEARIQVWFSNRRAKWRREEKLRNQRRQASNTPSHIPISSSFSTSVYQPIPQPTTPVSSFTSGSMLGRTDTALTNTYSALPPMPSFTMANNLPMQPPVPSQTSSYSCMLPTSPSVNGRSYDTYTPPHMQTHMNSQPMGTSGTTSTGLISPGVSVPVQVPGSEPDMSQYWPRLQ

On to `C=C(C)C1CC=C(C)CC1` (centres undefined), for which the result in [1], in [2], in assay [3], in assay [4], in assay [5] and in [6] was inactive. Also, the result in assay [7], in [8], in assay [9], in [10], in [11] and in [12] was inactive. Besides, in assay [13], the outcome was inactive.

With `COCC(=O)O`, the outcome in assay [1], in assay [2], in [3], in assay [5], in assay [14] and in assay [6] was inactive. Further, the result in [8], in [15], in [16], in assay [10], in [11] and in assay [12] was inactive. Besides, the outcome in assay [13] was inactive.

On to `C=C[C@@]1(C)CC(=O)[C@]2(O)[C@@]3(C)[C@@H](O)CCC(C)(C)[C@@H]3[C@H](O)[C@H](OC(C)=O)[C@@]2(C)O1`, for which the compound was called inactive in assay [1], in assay [2], in assay [3], in [17], in assay [4] and in assay [5]. For the same compound, the outcome in assay [14], in assay [6], in [16], in [9], in assay [10] and in [11] was inactive. The call in [12] and in assay [13] was inactive. Further, the AC50 in [7] was 803 nM (active); in [15] it was 0.433 µM (active).

Regarding `O=C1CCCCC1C1CCCCC1` (centres undefined), the compound was called inactive in assay [1], in assay [2], in [17], in [4], in assay [5] and in assay [14]. Moreover, the compound was classed as inactive in assay [6], in assay [8], in assay [16], in [9], in assay [10] and in assay [11]. Further, the outcome in assay [12] and in assay [13] was inactive. Also, in [15], the AC50 is 27.3 µM (active).

Consider `Cn1ccnc1`, for which the call in assay [1], in [2], in assay [3], in assay [17], in assay [5] and in assay [14] was inactive. Moreover, the outcome in assay [6], in assay [7], in assay [8], in assay [15], in assay [18] and in assay [16] was inactive. Moreover, the compound was called inactive in [9], in assay [10], in [11], in assay [12] and in [13].

In general, AC50 refers to the midpoint of the concentration-response curve, whichever way the signal moves.
